Experimental data taken from PubChem BioAssay AID651725 (National Center for Advancing Translational Sciences (NCATS), 2012).
The whole screen tested about 360,000 compounds, of which about 2,000 (0.56%) were called active. Inconclusive results (about 2%) are left out. The full list was thinned out, with actives kept by preference. A number with no mark means an inactive call. No stated cut-off is given here; in the data, active means activity change below about -65%; inconclusive means mostly about -30% to -63%; inactive means weaker than that.

biological target: Homeobox protein SIX1 (Homo sapiens) + Protein phosphatase EYA2 (Homo sapiens) (UniProt Q15475+O00167); experiment: qHTS Assay for Inhibitors of the Six1/Eya2 Interaction; conditions: AlphaScreen GST-Six1/His-Eya2 binding, biochemical; stronger effect = lower value
Sequence (O00167 whole entry, looked up): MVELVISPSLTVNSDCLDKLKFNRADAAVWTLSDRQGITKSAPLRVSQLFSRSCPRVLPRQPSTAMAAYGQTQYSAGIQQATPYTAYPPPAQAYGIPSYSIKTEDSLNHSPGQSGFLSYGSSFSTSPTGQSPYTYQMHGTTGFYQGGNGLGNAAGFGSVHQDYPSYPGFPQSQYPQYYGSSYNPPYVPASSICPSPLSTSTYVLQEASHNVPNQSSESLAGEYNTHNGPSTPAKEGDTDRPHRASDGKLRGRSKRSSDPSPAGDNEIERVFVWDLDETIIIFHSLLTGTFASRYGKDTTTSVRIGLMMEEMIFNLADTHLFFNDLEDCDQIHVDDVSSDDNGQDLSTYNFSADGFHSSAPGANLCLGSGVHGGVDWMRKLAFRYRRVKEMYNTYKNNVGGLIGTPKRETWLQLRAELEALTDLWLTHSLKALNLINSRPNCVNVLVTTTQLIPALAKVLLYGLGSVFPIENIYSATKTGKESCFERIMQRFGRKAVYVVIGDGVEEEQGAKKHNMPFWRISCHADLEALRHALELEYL
Sequence (Q15475 whole entry, looked up): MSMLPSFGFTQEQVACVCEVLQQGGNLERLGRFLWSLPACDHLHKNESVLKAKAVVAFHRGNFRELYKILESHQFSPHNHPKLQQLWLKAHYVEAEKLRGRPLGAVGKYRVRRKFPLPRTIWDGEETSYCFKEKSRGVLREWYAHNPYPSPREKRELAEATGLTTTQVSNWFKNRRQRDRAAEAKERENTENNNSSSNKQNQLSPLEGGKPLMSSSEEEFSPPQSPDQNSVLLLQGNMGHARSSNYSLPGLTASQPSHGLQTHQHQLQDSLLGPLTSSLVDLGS
From the text: Its expression is low or undetectable in normal adult breast tissue but the gene is over-expressed in 50% of primary breast tumors and 90% of metastatic lesions. […] Similar to Six1, Eya2 is also not expressed in most normal adult tissues, but is reexpressed in cancers. The Six1-Eya interaction is essential for proliferation during embryonic development, and both Six1 and Eya2 have been independently implicated in the same types of cancer. Because Six1 and Eya2 are embryonic genes with little expression in adult tissues, inhibitors of their expression/activity are likely to have limited side effects. Our goal is to identify inhibitors of the Six1/Eya interaction for potential cancer therapy. To this end, we have developed a homogenous AlphaScreen assay targeting the Six1/Eya interaction. We performed a large scale HTS of the Molecular Libraries Small Molecule Repository (MLSMR) to identify inhibitors of the Six1/Eya interaction as potential anti-cancer therapeutics. Compounds identified can also be used as chemical probes to better understand the biological functions of Six1 and Eya. NIH Chemical Genomics Center [NCGC] NIH Molecular Libraries Probe Centers Network [MLPCN] MLPCN Grant: DA033147 Assay Submitter (PI): Rui Zhao, University of Colorado Denver
The first step of the 5 uL AlphaScreen assay is to dispense assay buffer (50 mM Tris, pH 8.0, 300 mM NaCl, 0.05% BSA, 0.02% Tween 20, 1 mM TCEP) into a Greiner 1536 white solid bottom microtiter plate (789175-F). Five microliters is added to Column 1, 4 uL is added to Column 2 and 3 uL is added to Columns 3 through 48. A 5X protein solution (250 nM GST-Six1 protein + 500 nM His-tagged Eya2 protein) is mixed and 1 uL is dispensed to Columns 3-48. Using a 1536 pintool, 23 nL of compound is transferred to the assay plate. A solution of 5X AlphaScreen beads is mixed (50 ug/mL Glutathione linked donor beads + Nickel chelated acceptor beads) and 1 uL is dispensed to Columns 2-48. The assay plate is incubated for one hour, with a lid, at 37 deg C in the dark. The plate is read using a Perkin Elmer Envision using an AlphaScreen protocol.
On the % scale 0 is the no-effect control and ±100 the full control effect.

Structure (SMILES) | activity change
COc1cccc(-n2c(SCC(=O)NC3CCCCC3)nc3n[nH]c(C)c3c2=N)c1 | -66.7% (active)
CCOC(=O)c1c(C)oc2cc(Br)c(OCC(N)=O)cc12 | 5.69%
O=C(C(=O)N1CCC(c2ccccc2)CC1)c1ccccc1 | -2.34%
CC(=O)Nc1ccc(NC(=O)C(NS(=O)(=O)c2ccc3c(c2)OCCO3)C(C)C)cc1 (stereo not given) | 0.533%
c1ccc(-c2nccc(-c3ccc(-n4cnc5ccccc54)cc3)n2)nc1 | -10.5%
O=C(Nc1ccc(F)cc1)C(CCc1ccccc1)N1CCN(CC(=O)N2CCCC2)CC1 (stereo not given) | 1.59%
COc1ccc(/C=N/Nc2nc(-c3ccc(C)cc3)c(C#N)c(=O)[nH]2)cc1 | 1.97%
COC(=O)[C@]12CCCCC=C1N(Cc1ccco1)C(=O)[C@H](CC(=O)NCCCCc1ccccc1)C2 | -13.7%
COc1cc(CC(=O)N2CCC(n3nccc3NC(=O)C3CC3)CC2)cc(OC)c1OC | -0.446%
COc1ccc(NC(=O)C2(C)Cc3c(-c4cccc(NC(C)=O)c4)ccnc3O2)cc1OC (stereo not given) | -4.36%
Oc1c(C(c2ccccn2)N2CCOCC2)ccc2cccnc12 (stereo not given) | -91.8% (active)
Cc1cccc(C)c1NC(=O)C(c1ccc(C(F)(F)F)cc1)n1c(=O)c(-c2ccco2)nc2ccccc21 (stereo not given) | -0.0756%
CCOC(CNC(=O)C1CCN(S(=O)(=O)c2ccc3nc4c(c(C(=O)O)c3c2)CC(C)CC4)CC1)OCC (stereo not given) | -16.3%
O=C1CN(C(=O)c2ccccc2F)C(c2ccc(F)cc2)c2cc(F)ccc2N1 (stereo not given) | 10.1%
CCOc1ccc(-n2c(O)c(/C=N/Nc3nnc(C)c(=O)[nH]3)c3ccccc3c2=O)cc1 | -93.7% (active)
COc1cc(/C=N/NC(=S)Nc2cccnc2)cc(OC)c1O | 0%
CSCCC(NC(=O)c1ccco1)C(=O)Nc1cc(C)ccn1 (stereo not given) | -1.3%
Cc1nnc(N/N=C/c2ccccn2)[nH]c1=O | -72.8% (active)
O=C(NCCc1ccco1)c1nn(Cc2ccccc2)c(=O)c2ccccc12 | -4.25%
CCNC(=S)N1CCN(c2ncccn2)CC1 | 1.47%
O=[N+]([O-])c1ccc(C=Nc2ccc(Cl)cc2Cl)s1 | -73.2% (active)
CCOC(=O)N1CCN(C(c2cccnc2)c2ccc3cccnc3c2O)CC1 (stereo not given) | -88.9% (active)
Cc1cc([N+](=O)[O-])c(N2CCC[C@@H]2C(=O)O)c([N+](=O)[O-])c1 | 7.42%
Cc1n[nH]c(=O)nc1N/N=C/c1cccs1 | -90.5% (active)
COC(=O)c1ccc(Nc2ncnc3sccc23)cc1 | -1.71%
COC(=O)C1=C(C)NC(=O)/C1=C/c1ccc(CNS(=O)(=O)c2ccc(C)cc2)o1 | -8.38%
COc1cccc(CN(C)C(=O)CC[C@H]2O[C@@H](n3cnc4c(NC(=O)c5ccccc5)ncnc43)[C@H](O)[C@@H]2O)c1 | -3.33%
C/C(=N/NC(=O)CCc1ccccc1)c1ccco1 | 2.7%

Structure (SMILES) | activity change
Cn1cncc1COC(=O)c1ccc(Cl)cc1 | -6.11%
COc1ccc(CC(=O)Nc2ccccc2NC(=O)c2ccco2)cc1OC | -2.61%
COC(=O)c1ccc2nc(-c3cccc(Br)c3)c(Cc3ccccc3C(F)(F)F)n2c1 | -10.3%
Cn1c(SCC(=O)c2ccc(F)cc2)nnc1-c1ccccn1 | 3.69%
CCC(C(=O)Nc1c(C)cccc1C)n1c(-c2cc(C)cs2)nc2ccccc21 (stereo not given) | 4.28%
O=C(N/N=C/c1cccc(OC(=O)c2ccc([N+](=O)[O-])cc2)c1)c1cccnc1 | -3.98%
COc1ccc(NC(=O)CCCNC(=O)Cn2cnc3sc4c(c3c2=O)CCCC4)cc1OC | -5.21%
Cc1ccc(S(=O)(=O)N2CCC(N3CCCCCC3)CC2)cc1 | -10.2%
Cc1ccc(-n2c(SCC(=O)NCCC3=CCCCC3)nc3n[nH]c(C)c3c2=N)cc1Cl | -17.6%
Cc1cc(OCCOc2cccc3cccnc23)c(C)cc1Cl | -4.24%
O=C(O)C1C2CC2CN1C(=O)c1ccc(Cl)cc1Cl (stereo not given) | 2.75%
O=C1NC[C@H](CCCCN2C[C@H](Cc3ccccc3)N(Cc3ccccc3)C(=O)C2=O)N(CCc2ccc(O)cc2)C1=O | -1.72%
CC(C)OC(=O)CC(=O)CC(O)c1cccc([N+](=O)[O-])c1 (stereo not given) | -3.63%
COCCCn1cc(CN2CC(N(C)C)CS2(=O)=O)nn1 (stereo not given) | 15.9%
COc1ccc2c(c1)c(=Cc1ccc(N(C)C)cc1)c1cc(-c3ccccc3)[n+](C)n12 | -69.4% (active)
CCOC(=O)[C@]12CCCC=C1N(CCC1=CCCCC1)C(=O)[C@H](CC(=O)NCCCCc1ccccc1)C2 | -0.886%
Cc1cc(C)c(S(=O)(=O)N(C)CC(=O)NCC2CCCO2)c(C)c1 (stereo not given) | 3.65%
NC(=S)NN=Cc1ccc(OC(=O)COc2cc(Cl)c(Cl)cc2Cl)cn1 | -93.5% (active)
Cc1cc(NC(=O)c2ccccc2C)no1 | 9.99%
Cc1c(NC(=O)CSc2cccc3cccnc23)c(=O)n(-c2ccccc2)n1C | -90.9% (active)
CNc1[nH]ncc1[N+](=O)[O-] | -66.5% (active)
CC(C)CCNC(=O)C(C)N(C(=O)Cn1nnc(-c2ccc(F)cc2)n1)C1CCCC1 (stereo not given) | 4.65%
COc1ccccc1Cc1c(-c2ccc(Cl)cc2)nc2c3ccccc3ccn12 | 9.04%
CCCCCCCCN1C(=O)[C@H](CC(=O)NCc2cccc3ccccc23)C[C@@]2(C(=O)OC)CCCCC=C12 | 0.0747%
COc1ccc(Cc2nnc(N/N=C/c3ccccc3O)[nH]c2=O)cc1OC | -85.7% (active)
CCCC[C@@H]1CN=C(N)N1CCc1cc(C(F)(F)F)cc(C(F)(F)F)c1 | 16.6%
S=c1nc2ccccc2c2nc(-c3cccnc3)[nH]n12 | -8.27%
